Only some compounds are listed: those with a hit (about 0.95% of all), similar ones and a draw of the others.
Giardia FBPA inh-1: qHTS Assay for Inhibitors of Fructose-1,6-bisphosphate Aldolase from Giardia Lamblia; A8B2U2; purified Giardia FBPA; Potency, µM (series often up to 59.6 µM), most hits filed as inhibitors; 290,000 tested, 0.71% active; AID 2451, 2010; also: nearly all actives have a fitted effect of over 55% in size
Target sequence (A8B2U2 whole entry, looked up): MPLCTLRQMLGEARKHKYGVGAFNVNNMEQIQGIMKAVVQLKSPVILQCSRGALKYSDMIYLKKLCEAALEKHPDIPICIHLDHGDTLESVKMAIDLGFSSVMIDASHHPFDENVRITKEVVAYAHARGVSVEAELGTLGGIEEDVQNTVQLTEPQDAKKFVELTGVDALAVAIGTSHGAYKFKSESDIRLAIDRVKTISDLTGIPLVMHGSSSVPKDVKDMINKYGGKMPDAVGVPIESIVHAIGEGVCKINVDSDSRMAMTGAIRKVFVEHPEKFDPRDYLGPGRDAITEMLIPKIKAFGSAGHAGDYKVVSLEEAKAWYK
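40 nM FBPA preincubated 10 min at RT with compound (up to 57.5 uM final), then substrate plus GAPDH/TPI/NAD/arsenate coupling and diaphorase/resazurin added. Fluorescence read after 20 min at RT, 525/598 nm.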
RE007 growth inh: qHTS Assay for Inhibitors of the HIV-1 protein Vpr; S. pombe RE007 Vpr strain, BacTiter-Glo ATP luminescence, 24 h; Potency, µM (highest dose often 92.2 µM), actives largely listed as inhibitors; 360,000 tested, 0.21% active; AID 651644, 2012; active = well fitted falling curve with a large enough effect; inconclusive = small, poorly fitted or top-dose-only effect; inactive = no such curve, though single readings can be large or run the other way; also: nearly all actives have a fitted effect of over 50% in size
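Fission yeast strain RE007, carrying one chromosomally integrated HIV-1 vpr copy, was seeded at OD 0.01 in PMG+AL medium with 23 nL pinned compound. After 24 h at 30 °C and 99% humidity, viability was read by BacTiter-Glo luminescence.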
TbPYK inhibitor: qHTS of Trypanosoma Brucei Inhibitors | pyruvate kinase (Trypanosoma brucei), Q57TT1 | TbPYK enzyme, Kinase-Glo Plus ATP luminescence, 45 min | Potency, µM (top dose mostly 76.8 µM), usual class: inhibitors | 410,000 tested, 0.12% active | AID 624173, 2012; also: nearly all actives have a fitted effect of over 50% in size
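Assay buffer: 50 mM TEA pH 7.2, 100 mM KCl, 10 mM MgCl2, 0.05% BSA, 0.01% Tween-20. Pyruvate kinase from T. brucei plus substrate met compound, then ADP (130 uM final). Luminescence was read post 45 min RT.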
LmPK inh: qHTS Assay for Inhibitors of Leishmania Mexicana Pyruvate Kinase (LmPK); Q27686; purified LmPK, Kinase-Glo ATP luminescence, 1 h; Potency, µM (titrated, usually from 57.5 µM), hits mostly inhibitors; 290,000 tested, 0.37% active; AID 1721, 2009
Target sequence (Q27686 whole entry, looked up): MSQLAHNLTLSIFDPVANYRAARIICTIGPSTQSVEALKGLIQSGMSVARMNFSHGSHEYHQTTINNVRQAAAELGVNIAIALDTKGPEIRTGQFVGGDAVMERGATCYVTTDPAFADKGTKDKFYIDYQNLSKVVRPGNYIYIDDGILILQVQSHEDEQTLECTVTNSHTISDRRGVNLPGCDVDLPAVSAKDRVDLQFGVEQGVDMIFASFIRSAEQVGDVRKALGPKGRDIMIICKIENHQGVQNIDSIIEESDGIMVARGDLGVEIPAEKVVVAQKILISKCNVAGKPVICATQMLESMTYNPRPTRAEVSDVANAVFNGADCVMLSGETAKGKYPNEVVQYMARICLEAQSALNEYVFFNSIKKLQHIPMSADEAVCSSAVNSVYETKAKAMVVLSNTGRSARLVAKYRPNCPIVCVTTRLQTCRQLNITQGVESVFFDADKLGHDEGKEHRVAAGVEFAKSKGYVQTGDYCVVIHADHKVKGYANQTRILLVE
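Kinase-Glo luminescence read after 1 h RT reaction of 0.1 nM LmPK with 0.5 mM PEP and 0.1 mM ADP. Activity scaled between uninhibited and enzyme-free controls.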
Giardia growth: qHTS Assay for Inhibitors of Fructose-1,6-bisphosphate Aldolase from Giardia Lamblia: Giardia lamblia growth inhibition; shares compounds with Giardia FBPA inh-1; Giardia lamblia trophozoite growth inhibition; Potency, µM (series often up to 57.5 µM), hits mostly inhibitors; 1,500 tested, 5% active;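 also: trophozoites exposed to compound for 48 h at 37 °C; nearly all actives have a fitted effect of over 70% in size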
Mammalian tox: qHTS Assay for Inhibitors of Fructose-1,6-bisphosphate Aldolase from Giardia Lamblia: Mammalian cellular toxicity; shares compounds with Giardia FBPA inh-1; mammalian cell viability counter-screen, qHTS; Potency, µM (highest dose often 57.5 µM), most hits filed as inhibitors; 1,500 tested, 4% active; AID 2786, 2010;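 also: Chinese hamster ovary cells used as mammalian cytotoxicity surrogate; viability measured as cellular ATP by luminescence; compound exposure lasted 48 h before reading; nearly all actives have a fitted effect of over 60% in size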
Giardia FBPA inh-2: qHTS Assay for Inhibitors of Fructose-1,6-bisphosphate Aldolase from Giardia Lamblia: Primary screen confirmation; shares compounds with Giardia FBPA inh-1; purified Giardia aldolase enzyme activity, qHTS; Potency, µM (doses to about 57.5 µM), usual class: inhibitors; 1,500 tested, 5% active; AID 2787, 2010; also: nearly all actives have a fitted effect of over 45% in size
Rabbit aldolase: qHTS Assay for Inhibitors of Fructose-1,6-bisphosphate Aldolase from Giardia Lamblia: Rabbit FBPA Selectivity; shares compounds with Giardia FBPA inh-1; Rabbit muscle FBPA enzyme inhibition, selectivity counter-screen; Potency, µM (titrated, usually from 57.5 µM), most hits filed as inhibitors; 1,500 tested, 4% active; also: nearly all actives have a fitted effect of over 60% in size
GAPDH coupling: qHTS Assay for Inhibitors of Fructose-1,6-bisphosphate Aldolase from Giardia Lamblia: Coupling assay counterscreen confirmation | shares compounds with Giardia FBPA inh-1 | Potency, µM (highest dose often 57.5 µM), usual class: inhibitors | 1,500 tested, 6% active | GAPDH coupling enzyme counterscreen, biochemical, qHTS; also: nearly all actives have a fitted effect of over 55% in size
Hits are given with their value; i = inactive; ? = inconclusive; nt = no result shown; [ ] = dose if it differs, or a comment. Unless noted, calls follow the shape of the dose curve; as a rule, active = well fitted curve in the direction sought with a large enough effect; inconclusive = small, poorly fitted or top-dose-only effect, or another doubt; inactive = no such curve, though single readings can be large; an effect the other way counts as inactive or inconclusive.

SMILES	Giardia FBPA inh-1	RE007 growth inh	TbPYK inhibitor	LmPK inh	Giardia growth	Mammalian tox	Giardia FBPA inh-2	Rabbit aldolase	GAPDH coupling
CC(C)n1c(=S)[nH]c2c1c(=O)[nH]c(=O)n2C	16µM	i	?	i	i[10.4 µM]	i	i	i	i
CCCCC(=O)N/N=C/c1c(O)n(-c2cccc3ccccc23)c(=O)[nH]c1=O	16µM	i	i	i	i	i	i	i	i
C/C(CS(=O)(=O)c1ccc(Cl)cc1)=N/NC(N)=S	16µM	i	i	i	i[10.4 µM]	i	i	i	i
COC(=O)c1ccc(NC(=O)CC2C(=O)N(c3cccc(OC)c3)C(=O)N2Cc2cccs2)cc1 (stereo not given)	nt	nt	i	nt	nt	nt	nt	nt	nt
CCN1CCC2(CC1)N=C(c1ccc(F)cc1)C(=S)N2	13µM	i	i	i	i	i	i	i	i
COc1cc(C(=O)NC(=S)Nc2ccc(Cl)cn2)cc(OC)c1OC	10µM	i	i	i	i	i	i	i	i
CCOC(=O)Cc1csc(NC(=O)CCCc2ccccc2)n1	35.5µM	i	i	i	i	i	i	i	i
COc1ccc(CCn2c(=O)c3cccnc3n(CC(=O)Nc3ccc(C)c(F)c3)c2=O)cc1OC	nt	nt	i	nt	nt	nt	nt	nt	nt
COC(=O)/C=C1\S/C(=N/N=C/c2ccccc2)NC1=O	i	?	i	i	nt	nt	nt	nt	nt
O=C(O)c1cc2ncc(CCO)cn2n1	16µM	i	i	i	i	i	i	i	i
CCCCCCCOC(=O)C1=C(C)Nc2ncnn2C1c1cccs1 (stereo not given)	i	i	i	i	nt	nt	nt	nt	nt
N#C/C(=C\c1ccccc1)C(=O)NNS(=O)(=O)c1cccc([N+](=O)[O-])c1	nt	i	i	nt	nt	nt	nt	nt	nt
O=C1c2cccnc2-c2ncccc21	i	i	i	i	nt	nt	nt	nt	nt
CC(C)c1ncc([N+](=O)[O-])n1C	nt	nt	i	nt	nt	nt	nt	nt	nt
NS(=O)(=O)c1ccc(NC(=S)NC2CCCCC2)cc1	10µM	i	?	i	i	?	40µM	?	40µM
COc1ccccc1C1CC(c2cccs2)=Nc2ccccc2S1 (stereo not given)	i	i	i	i	nt	nt	nt	nt	nt
CCNc1ncc2ncc(=O)n(Cc3ccc(F)cc3)c2n1	i	nt	nt	nt	nt	nt	nt	nt	nt
COC(=O)c1cc(=O)c2c(C)nc(C(Cl)(Cl)Cl)nc2[nH]1	19.9µM	i	i	i	i	i	i	i	i
COc1ccc(C(=O)NCCn2cc(SCC(=O)NCCc3ccc(OC)c(OC)c3)c3ccccc32)cc1	nt	nt	i	nt	nt	nt	nt	nt	nt
CC(=O)Nc1ccc(S(=O)(=O)N2CCN(Cc3cccc([N+](=O)[O-])c3)CC2)cc1	18µM	i	i	i	i	i	i	i	i
CCN(CCNCC(O)COc1ccccc1C(C)C)c1cccc(C)c1 (stereo not given)	22.4µM	i	i	i	i	i	i	i	i
Nc1nc2c(s1)COc1ccccc1-2	i	i	i	i	nt	nt	nt	nt	nt
S=c1[nH]nc(Cc2n[nH]c(=S)n2-c2ccccc2)n1-c1ccccc1	i	i	?	i	nt	nt	nt	nt	nt
CCOc1ccccc1C1CC(=O)Oc2c1c(=O)n(C)c1ccccc21 (stereo not given)	nt	nt	i	nt	nt	nt	nt	nt	nt
COC(=O)C1=C[C@@H](C(=O)OC)[C@@H]2C3=C(C(=O)C2(C)C)[C@H](C)n2c(=O)n(C)c(=O)n2[C@@H]3C1	i	nt	nt	nt	nt	nt	nt	nt	nt
SMILES	Giardia FBPA inh-1	RE007 growth inh	TbPYK inhibitor	LmPK inh	Giardia growth	Mammalian tox	Giardia FBPA inh-2	Rabbit aldolase	GAPDH coupling
Cc1nn(CCc2n[nH]c(=S)n2C)c(C)c1Br	i	i	?	i	nt	nt	nt	nt	nt
COc1cccc(CN2CCN(Cc3cc(OC)c(OC)c(OC)c3)CC2)c1OC	13µM	i	i	i	?	i	i	i	i
COc1cc(NS(=O)(=O)c2ccc(C)cc2)c2ncccc2c1	?	i	i	i	nt	nt	nt	nt	nt
CCNC(=S)N/N=C/c1ccc(C(=O)O)cc1	18µM	i	i	?	i[10.4 µM]	i	i	i	i
O=C(NC(=S)Nc1ncc(Br)cc1Br)c1ccccc1	6.3µM	i	i	i	i	i	i	i	i
Cc1ccc(/C=N/n2c(-c3ccccn3)n[nH]c2=S)o1	11.2µM	i	?	i	i	i	i	i	i
C=CCc1ccc(OCCOc2cccc3ccc(C)nc23)c(OC)c1	11µM	i	i	i	?	i	i	i	i
NS(=O)(=O)c1cccc(NC(=S)NC(=O)c2cccc([N+](=O)[O-])c2)c1	18µM	i	i	i	i[10.4 µM]	i	i	i	i
c1ccc2cc(OCCCn3ccnc3)ccc2c1	22µM	i	i	i	i	i	i	i	i
O=C(Nc1nnc2n1CCS2)c1ccccc1C(F)(F)F	nt	nt	i	nt	nt	nt	nt	nt	nt
O=C(NC(=S)Nc1ccccc1Cl)c1cncc(Br)c1	6.3µM	i	i	i	?	i	i	i	i
CC(NC(=S)NNS(=O)(=O)c1cccc([N+](=O)[O-])c1)c1ccccc1 (stereo not given)	16µM	i	i	i	i	i	i	i	i
Cc1cccc(-c2[nH]ncc2-c2ccc3ncccc3n2)n1	nt	nt	i	nt	nt	nt	nt	nt	nt
Cc1cccc(N2CCN(C3(c4ccccc4)C(=O)c4ccccc4C3=O)CC2)c1C	nt	nt	i	nt	nt	nt	nt	nt	nt
CCc1nnc(NC(=O)CN2CCN(Cc3cccc(OC)c3)CC2)s1	3.2µM	i	i	i	?	i	i	i	i
Cc1ccc(-n2c(-c3ccc(Cl)cc3Cl)n[nH]c2=S)cc1	i	i	?	?	nt	nt	nt	nt	nt
Cc1ccc(C)c(N2CCN(C(=O)c3cc4c(=O)oc5ccccc5c4s3)CC2)c1	nt	nt	i	nt	nt	nt	nt	nt	nt
Cc1cccc(C)c1NC(=O)c1cc(S(N)(=O)=O)c(Cl)cc1O	nt	nt	i	nt	nt	nt	nt	nt	nt
C/C(=N\N1C(=O)CSC1=S)c1ccc(Br)cc1	16µM	i	i	i	i	i	i	i	i
CCNC(=S)NS(=O)(=O)c1ccc(CC)cc1	6.3µM	i	i	i	i[10.4 µM]	i	i	i	i
COc1ccc(CN(C)CC(=O)Nc2sc3c(c2C#N)CCC3)c(OC)c1	18µM	i	i	i	i[10.4 µM]	i	i	i	i
CC1(C)C2CCC(C2)C1(C)NC(=O)CN1CCN(Cc2ccccc2)CC1 (stereo not given)	16µM	i	i	i	i[10.4 µM]	i	i	i	i
CC1=C(c2ccc(C)c(C)c2)S(=O)(=O)N(Cc2ccc(C(=O)NCc3ccc(C)cc3)cc2)C1=O	nt	nt	i	nt	nt	nt	nt	nt	nt

High-throughput results: PubChem, National Center for Advancing Translational Sciences (NCATS)
